The panel holds about 83,000 compounds, 20% with a hit somewhere; the sample as a whole holds those more often.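 Interpretation: 100, growth as untreated; towards 0, rising growth inhibition; 0, no net growth; 0 to -100, cell death. Compounds scoring below 10 were considered active.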 A number with no mark means an inactive call. Calls of active or inactive are those of the source.

Experimental findings from PubChem BioAssay (NCI) are described below.

The subject of this assay is COLO 205 colon. Kind of assay: NCI-60 one-dose screen, 48 h (100 = growth as untreated, 0 = no growth, -100 = all killed). To be noted: 10 µM. The procedure: Cells are grown in 96 well plates and exposed to the test compound for 48 hours. Compounds are tested at a single concentration, which is 10^-5 M for most compounds. The reported endpoint is percent growth (GI% or GIPRCNT), where numbers from 0 - 100% represent growth inhibition, and numbers from -100% - 0 represent cell death. For example, a value of 40 represents 60% growth inhibition. A value of 0 means no net growth occurred over the course of the experiment. A value of -40 indicates 40% of cells at the beginning of the experiment died by the end of the experiment. A value of -100 means all cells are dead at the end of the experiment.
NCI-60 Human Tumor Cell Lines Screen was performed using the standard one-dose NCI protocol, which is described in more detail at https://dtp.cancer.gov/discovery_development/nci-60/default.htm.
Compounds with GIPRCNT values below 10 were considered active. Activity score was based on GIPRCNT using the following formula: […]
Score is 0 for GIPRCNT values of 100 or above, 50 for GIPRCNT values of 0, and 100 for GIPRCNT values of -100.
With `Oc1ccc(/C=C2\CCCc3cc4ccc(O)cc4[o+]c32)c(O)c1`, the growth is 50.6%.

Take `COc1cc2c(cc1OC)CN(CCCCOc1cc(O)c3c(=O)cc(-c4ccccc4)oc3c1)CC2`: the growth was -43.8% (active).

On to `CN1CCCN(Cc2ccc(C(=O)Nc3cccc(Nc4ccc5cc(O)ccc5n4)c3)cc2C(F)(F)F)CC1`, for which the growth is 63.2%.

`OCCNc1oc(-c2ccccc2)nc1[P+](c1ccccc1)(c1ccccc1)c1ccccc1`: the growth is -52.8% (active).

Consider `Cc1noc2c(Cc3ccc([N+](=O)[O-])cc3)nn(CC(=O)N/N=C/c3ccc(Cl)cc3)c(=O)c12`, for which the growth is 79.3%.

As for `Cc1ccc(-c2nc(Nc3ccccc3C(=O)O)c3ccccc3n2)cc1`, the growth is 80.9%.

`Cc1cc(C)nc(/N=C(\N)Nc2ccc(S(=O)(=O)Nc3nc(C)cc(C)n3)cc2)n1`: the growth was 120%.

Turning to `CN(C)c1nc(NCCNS(=O)(=O)c2ccc(C(=O)/C=C/c3ccccc3)cc2)nc(Nc2ccc(F)cc2)n1`, the growth was 54%.

As to `CC(=O)NNc1ccc2nnc(-c3ccc(Br)cc3)n2n1`, the growth is 109%.

`O=C(NCCCCC(c1ccc(F)cc1)c1ccc(F)cc1)NCCCc1cccnc1`: the growth is -12.1% (active).

For `CC1(C)CC[C@]2(C(=O)Nc3ccccc3)CC[C@]3(C)C(=CC[C@@H]4[C@@]5(C)CC[C@H](N)C(C)(C)[C@@H]5CC[C@]43C)[C@H]2C1`, the growth was -36.4% (active).

Turning to `Cc1ccc(-c2ccc(SCC(=O)Nc3ccc(S(N)(=O)=O)cc3Br)nn2)cc1`, the growth was 33.1%.

`Nc1nc(Nc2ccccc2)nn1Cc1c(Cl)cccc1Cl`: the growth was 33.2%.

Take `Clc1ccc2c(N/N=C/c3c[nH]c4ccc(Br)cc34)ccnc2c1`: the growth is -44% (active).

As for `COc1ccsc1/C=N/NC(=O)c1[nH]c2ccc(Br)cc2c1-c1ccccc1`, the growth was -32.4% (active).

Turning to `Cc1ccc(CSc2nc(-c3ccc(F)cc3)c(C#N)c(=O)[nH]2)cc1`, the growth is 131%.

For the molecule `O=C(Nc1nc2ccc([N+](=O)[O-])cc2s1)Nc1ccccc1I`, the growth was -94.2% (active).

`O=C(CN1CCN(c2ncnc3c2cnn3-c2ccccc2)CC1)Nc1nncs1`: the growth is -50.2% (active).

For `Cc1ccc(/C=C/C(=O)c2ccc(S(=O)(=O)NCCNc3nc(Nc4ccc(F)cc4)nc(N(C)C)n3)cc2)cc1`, the growth was 35.4%.

Turning to `Cc1cc(=O)oc2cc(OCCCCOc3ccc(/C=C/C(=O)Nc4ccccc4[N+](=O)[O-])cc3)ccc12`, the growth was 124%.

`CCOc1ccc(/C=N/NC(=O)Cn2nc(Cc3ccccc3)c3onc(C)c3c2=O)cc1`: the growth is 29.2%.

Consider `CN(CCF)c1ccc(/C=C/C(=O)c2ccc(N)cc2O)cc1`, for which the growth was 111%.

As for `Cc1ccn2c(C(=O)c3ccccc3)cc(-c3cc(-c4ccc(N(C)C)cc4)c(C#N)c(N)n3)c2c1`, the growth is 66.2%.

Regarding `COc1cc(/C=N/NC(=O)c2ccc3nc(-c4ccc(Cl)cc4)[nH]c3c2)cc(OC)c1OC`, the growth is -9.12% (active).

Consider `O=C(c1ccc(O)cc1)C1[C@H](c2ccc(Br)cc2)[C@@H](c2ccccc2)NC12C(=O)Nc1ccc(Br)cc12` (stereo not given in full), for which the growth is -85.2% (active).

In the case of `O=c1oc2ccc(-c3ccc(F)cc3F)cc2c(=O)n1-c1ccc(F)cc1`, the growth is 83.2%.

In the case of `CC(=O)Nc1nc(-c2ccc(N3CCN(C)CC3)c(NS(=O)(=O)c3cccc4c(N(C)C)cccc34)c2)cs1`, the growth was 47.4%.

In the case of `CS(=O)(=O)Nc1ccc(-c2ccc3c(c2)ncn3-c2ccc(NC(=O)Nc3ccc(Br)cc3)cc2)cc1`, the growth was -27.9% (active).

With `Cc1cccc(NC(=O)CSc2nc3ccc(F)cc3c(=O)n2-c2ccc(Cl)cc2)c1C`, the growth was 94.7%.

For the molecule `CC(=O)Nc1ccc(-c2cn(-c3cccc(C(=O)Nc4cc(CN5CCOCC5)cc(C(F)(F)F)c4)c3)nn2)cn1`, the growth is -91.5% (active).

Consider `C=C1CCC2C3(C)COC(c4ccccc4F)OC3CCC2(C)C1C/C=C1/C(=O)OCC1O` (stereo not given), for which the growth was -56.3% (active).

As to `Cc1cc(C)nc(NS(=O)(=O)c2ccc(N/C(N)=N/c3nccc(-c4cccs4)n3)cc2)n1`, the growth was 105%.

Consider `CS(=O)(=O)Nc1ccc(-c2ccc3c(c2)ncn3-c2ccc(NC(=O)Nc3ccc(Cl)c(C(F)(F)F)c3)cc2)cc1`, for which the growth is -90.4% (active).

Take `CN1CCN(Cc2ccc(NC(=O)c3cncc(C#Cc4cnc5ccc(N[C@H]6CCOC6)nn45)c3)cc2C(F)(F)F)CC1`: the growth is -79.6% (active).

Regarding `OCc1[nH]nc2cc(Nc3ncc4ccc(Br)c(OC5CCC(O)CC5)c4n3)ccc12` (stereo not given), the growth is -76.9% (active).

On to `COc1cccc(-c2nn(-c3ccccc3)cc2-c2ccnc(NCCCNC(=O)Nc3ccc(F)cc3)c2)c1`, for which the growth was -0.929% (active).

`COc1cc(OC(F)(F)F)ccc1C(=O)Nc1sc2c(c1C#N)CCC(=O)C2`: the growth is 97.8%.

As for `O=C(c1ccc(Cl)cc1)C1[C@H](c2ccccc2Br)[C@@H](c2ccccc2)NC12C(=O)Nc1ccccc12` (stereo not given in full), the growth was -42.4% (active).

Regarding `CO[C@@H]1CSSC1Cn1nc(-c2ccc(Oc3ccccc3)cc2)c2c(N)ncnc21` (stereo not given in full), the growth was 52%.

In the case of `COc1ccc2[nH]cc(/C=N/Nc3ccc(Br)cn3)c2c1`, the growth was 37.4%.
